Laboratory results published in PubChem BioAssay (NCI).
About 83,000 compounds went through this panel and 20% of them were active in at least one assay; those are over-represented in the sample as a whole.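 Interpretation: 100, growth as untreated; towards 0, rising growth inhibition; 0, no net growth; 0 to -100, cell death. Compounds scoring below 10 were considered active.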 Active and inactive are the calls of the source.

What was measured:
Assay in all cases: NCI-60 one-dose screen, 48 h (100 = growth as untreated, 0 = no growth, -100 = all killed)
Details in all cases: 10 µM unless noted
NCI-H23 lung = test system: NCI-H23 lung
NCI-H226 lung = test system: NCI-H226 lung
NCI-H322M lung = test system: NCI-H322M lung
HOP-62 NSCLC = test system: HOP-62 NSCLC
NCI-H460 lung = test system: NCI-H460 lung
HOP-92 NSCLC = test system: HOP-92 NSCLC
NCI-H522 lung = test system: NCI-H522 lung
A549/ATCC NSCLC = test system: A549/ATCC NSCLC
786-0 renal = test system: 786-0 renal
COLO 205 colon = test system: COLO 205 colon

Measured: growth

COc1ccc(/C=C/C(=O)C(CC2CCC2)C(=O)/C=C/c2ccc(OC)c(OC)c2)cc1OC
active: NCI-H23 lung 3.1% | NCI-H226 lung -0.278% | HOP-62 NSCLC -39% | NCI-H460 lung -30.3% | HOP-92 NSCLC -5.24% | NCI-H522 lung -38.2% | A549/ATCC NSCLC -47% | 786-0 renal -44.6% | COLO 205 colon -53.7%
inactive: NCI-H322M lung 10.6%

CCN1CCN(Cc2ccc(NC(=O)c3cccc(C#Cc4cccc5[nH]nc(N)c45)c3)cc2C(F)(F)F)CC1
inactive: NCI-H226 lung 16.6%
active: NCI-H23 lung -42.9% | NCI-H322M lung -49.6% | HOP-62 NSCLC -76.4% | NCI-H460 lung -72.2% | HOP-92 NSCLC -62.7% | NCI-H522 lung -84.7% | A549/ATCC NSCLC -91.2% | 786-0 renal -81.6% | COLO 205 colon -76.2%

COC(=O)/C=C1\SC(=Nc2ccc(F)cc2)N(CCc2c[nH]c3ccccc23)C1=O
inactive: NCI-H23 lung 85.3% | NCI-H226 lung 91.2% | NCI-H322M lung 101% | HOP-62 NSCLC 104% | NCI-H460 lung 104% | HOP-92 NSCLC 106% | NCI-H522 lung 68.3% | A549/ATCC NSCLC 79% | 786-0 renal 104% | COLO 205 colon 126%

O=C(Nc1ccccc1)NS(=O)(=O)c1c[nH]c(=S)[nH]c1=O
inactive: NCI-H23 lung 92.3% | NCI-H226 lung 105% | NCI-H322M lung 104% | HOP-62 NSCLC 72.4% | NCI-H460 lung 106% | HOP-92 NSCLC 115% | NCI-H522 lung 60.7% | A549/ATCC NSCLC 80.7% | 786-0 renal 95.7% | COLO 205 colon 96.5%

COc1cc(C(=O)Nc2cc(OC)c3ccn(C)c3c2)cc2c1C[C@]1(C)CC[C@@H](O)C(C)(C)[C@H]1O2
active: HOP-92 NSCLC 8.71% | NCI-H522 lung -3.97% | 786-0 renal 0.587% | COLO 205 colon 3.69%
inactive: NCI-H23 lung 30.3% | NCI-H226 lung 76.7% | NCI-H322M lung 57.3% | HOP-62 NSCLC 11.7% | NCI-H460 lung 14% | A549/ATCC NSCLC 24.1%

CC(C)(C)c1nn(-c2ccccc2)c2c1COCN2Cc1ccc(Cl)cc1
active: NCI-H522 lung 4.77%
inactive: NCI-H23 lung 84.7% | NCI-H226 lung 87.5% | NCI-H322M lung 101% | HOP-62 NSCLC 93% | NCI-H460 lung 81.1% | HOP-92 NSCLC 83.1% | A549/ATCC NSCLC 115% | 786-0 renal 90% | COLO 205 colon 101%

C#CC[C@@H]1C[C@]2(C)[C@H]3CC[C@@H]4[C@H]5[C@H](C(=C)C)CC[C@]5(C(=O)O)CC[C@@]4(C)[C@]3(C)CC[C@H]2C(C)(C)[C@H]1O
inactive: NCI-H23 lung 47.9% | NCI-H226 lung 29.1% | NCI-H322M lung 67.5% | HOP-62 NSCLC 59% | NCI-H460 lung 10.4% | NCI-H522 lung 61.8% | A549/ATCC NSCLC 16.9% | COLO 205 colon 83.2%
active: HOP-92 NSCLC -6.27% | 786-0 renal -1.51%

CNc1cccc2c1C(=O)c1cccc(N)c1C2=O
inactive: NCI-H23 lung 76.3% | NCI-H226 lung 82.4% | NCI-H322M lung 75.3% | HOP-62 NSCLC 89.3% | NCI-H460 lung 52.4% | HOP-92 NSCLC 20.5% | NCI-H522 lung 62.3% | A549/ATCC NSCLC 59.8% | 786-0 renal 38%
active: COLO 205 colon 7.33%

C=CCn1c(SCC(=O)Nc2ccc(C(=O)/C=C/c3cc(OC)c(OC)c(OC)c3)cc2)nnc1-c1ccc(Cl)cc1
active: NCI-H226 lung -4.38% | NCI-H522 lung -13.1%
inactive: NCI-H23 lung 23% | NCI-H322M lung 56.1% | HOP-62 NSCLC 25% | NCI-H460 lung 22.9% | HOP-92 NSCLC 75% | A549/ATCC NSCLC 28.9% | 786-0 renal 15.5% | COLO 205 colon 31.9%

Cc1cc(Cl)cc(CN(Cc2ccccc2)Cc2c(O)ccc3ccccc23)c1O
inactive: NCI-H23 lung 93.6% | NCI-H226 lung 104% | NCI-H322M lung 95.7% | HOP-62 NSCLC 92.3% | NCI-H460 lung 104% | HOP-92 NSCLC 83.7% | NCI-H522 lung 83% | A549/ATCC NSCLC 98% | 786-0 renal 103% | COLO 205 colon 115%

NC(=O)c1ccc2nc3c(n2c1)C(=O)C(=O)c1ccccc1-3
active: NCI-H23 lung -38.3% | NCI-H226 lung -49.7% | NCI-H322M lung -98.2% | HOP-62 NSCLC -87.8% | NCI-H460 lung -50.7% | HOP-92 NSCLC -80.9% | NCI-H522 lung -48.9% | A549/ATCC NSCLC -43.1% | 786-0 renal -99.4% | COLO 205 colon -69%

COc1cc(-c2cn(-c3ccc(Cl)c(Cl)c3)c(=O)[nH]2)cc(OC)c1OC
inactive: NCI-H23 lung 92.4% | NCI-H226 lung 93.1% | NCI-H322M lung 69.7% | NCI-H460 lung 96.7% | HOP-92 NSCLC 82% | NCI-H522 lung 74.5% | A549/ATCC NSCLC 89.7% | 786-0 renal 14.4% | COLO 205 colon 105%
active: HOP-62 NSCLC -1.73%

COc1ccc(C(=O)c2cc(OC)c(OC)c(OC)c2)cc1OC(=O)CCl
active: NCI-H460 lung 8.25% | NCI-H522 lung -12.4%
inactive: NCI-H23 lung 24% | NCI-H226 lung 109% | NCI-H322M lung 44.5% | HOP-62 NSCLC 22% | HOP-92 NSCLC 52.9% | A549/ATCC NSCLC 23% | 786-0 renal 28.7% | COLO 205 colon 16.4%

COc1cc(/C=C/CO)cc(OC)c1O[C@@H]1O[C@H](CO)[C@@H](O)[C@H](O)[C@H]1O
inactive: NCI-H23 lung 102% | NCI-H226 lung 86.2% | NCI-H322M lung 107% | HOP-62 NSCLC 94.2% | NCI-H460 lung 103% | HOP-92 NSCLC 94% | NCI-H522 lung 94.8% | A549/ATCC NSCLC 91.7% | 786-0 renal 96.7% | COLO 205 colon 107%

COc1ccc(-c2cs/c(=N\N=C\c3ccc(O)cc3O)n2/N=C/c2ccc(O)cc2O)cc1
active: NCI-H23 lung -28.5% | NCI-H226 lung -30.5% | NCI-H322M lung 5.37% | HOP-62 NSCLC -38.5% | NCI-H460 lung -10.5% | HOP-92 NSCLC 2.31% | NCI-H522 lung -35.6% | A549/ATCC NSCLC -21.5% | 786-0 renal 6.51% | COLO 205 colon -81.1%

CCCCc1n(Cc2ccc3ccccc3n2)cc[n+]1Cc1ccc2ccccc2c1
active: NCI-H23 lung -1.01% | NCI-H460 lung 7.73% | HOP-92 NSCLC -33.9% | NCI-H522 lung -8.22% | COLO 205 colon -74.2%
inactive: NCI-H226 lung 14.2% | NCI-H322M lung 30.6% | HOP-62 NSCLC 17.4% | A549/ATCC NSCLC 27% | 786-0 renal 20.4%
